Laboratory results published in the supplement of paper PMC11732987, “Enantioselective OTUD7B fragment discovery through chemoproteomics screening and high-throughput optimisation” (Communications Chemistry, 2025).
A number with no mark means an inactive call.

Columns and labels:
Test in all cases: log2 ratio of Biotin-Ahx-Ub-VS probe labelling (fragment/DMSO); higher = less target engagement (more negative = stronger competition), active = hit call of the paper (q ≤ 0.05, log2 ratio ≤ -1)
Settings in all cases: compound concentration: 200 uM; treatment time: 3 h
[1] = target: T1, ALG13 (UniProt Q9NP73)
T1 sequence (whole entry): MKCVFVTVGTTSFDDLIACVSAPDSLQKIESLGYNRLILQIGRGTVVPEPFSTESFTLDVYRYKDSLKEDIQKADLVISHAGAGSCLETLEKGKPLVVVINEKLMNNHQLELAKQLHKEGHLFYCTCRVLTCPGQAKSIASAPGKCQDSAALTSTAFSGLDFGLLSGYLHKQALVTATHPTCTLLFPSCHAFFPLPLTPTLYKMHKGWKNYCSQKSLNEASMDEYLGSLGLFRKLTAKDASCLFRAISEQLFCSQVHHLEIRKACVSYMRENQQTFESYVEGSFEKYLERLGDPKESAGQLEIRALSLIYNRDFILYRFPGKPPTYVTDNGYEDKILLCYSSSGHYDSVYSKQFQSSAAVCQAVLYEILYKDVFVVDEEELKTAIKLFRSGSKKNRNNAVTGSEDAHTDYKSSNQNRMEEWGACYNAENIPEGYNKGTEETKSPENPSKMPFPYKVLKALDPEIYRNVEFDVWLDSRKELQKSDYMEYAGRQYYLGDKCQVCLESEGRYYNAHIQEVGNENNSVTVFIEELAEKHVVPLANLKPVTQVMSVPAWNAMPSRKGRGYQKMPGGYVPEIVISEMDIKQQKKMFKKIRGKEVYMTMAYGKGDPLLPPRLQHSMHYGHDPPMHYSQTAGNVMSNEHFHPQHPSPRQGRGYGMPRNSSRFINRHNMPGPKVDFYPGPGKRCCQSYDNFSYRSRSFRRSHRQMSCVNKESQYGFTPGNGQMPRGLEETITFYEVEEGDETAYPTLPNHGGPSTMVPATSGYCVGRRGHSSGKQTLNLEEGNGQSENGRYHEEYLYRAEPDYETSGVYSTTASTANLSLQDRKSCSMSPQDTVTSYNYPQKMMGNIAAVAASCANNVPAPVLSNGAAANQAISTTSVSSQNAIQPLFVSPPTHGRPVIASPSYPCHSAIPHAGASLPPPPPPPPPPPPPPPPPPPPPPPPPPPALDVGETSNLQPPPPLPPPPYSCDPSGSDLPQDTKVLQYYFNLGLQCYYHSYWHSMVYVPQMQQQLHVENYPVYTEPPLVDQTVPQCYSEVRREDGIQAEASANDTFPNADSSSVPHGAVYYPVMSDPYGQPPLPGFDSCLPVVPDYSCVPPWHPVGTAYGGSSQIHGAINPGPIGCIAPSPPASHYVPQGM
How it was run: (§1)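 HEK293T lysate, 495 µg per sample in Tris/CHAPS/IGEPAL buffer with protease inhibitors, was treated in triplicate with fragment at 200 µM or vehicle for 3 h and then with Biotin-Ahx-Ub-VS at 0.5 µM final for 1 h. Labelled DUBs were NeutrAvidin-enriched, digested with LysC and trypsin, and run by diaPASEF LC-MS/MS. Spectronaut label-free quantities were global-median-normalised, and values are average log2 fragment/vehicle ratios by unpaired t-test on proteins with ≥2 unique peptides.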

[2] = target: ATXN3 (UniProt P54252)
Chain of ATXN3 (P54252 whole entry): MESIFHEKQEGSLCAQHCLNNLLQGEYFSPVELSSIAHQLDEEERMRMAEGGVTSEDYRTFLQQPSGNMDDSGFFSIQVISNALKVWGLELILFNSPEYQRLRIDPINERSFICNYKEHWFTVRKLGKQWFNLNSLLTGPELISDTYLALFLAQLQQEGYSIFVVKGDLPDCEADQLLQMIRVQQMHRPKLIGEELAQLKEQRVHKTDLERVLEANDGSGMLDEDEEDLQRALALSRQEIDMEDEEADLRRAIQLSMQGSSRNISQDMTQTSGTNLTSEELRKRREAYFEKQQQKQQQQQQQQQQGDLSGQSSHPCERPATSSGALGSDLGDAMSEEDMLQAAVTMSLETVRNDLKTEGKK
How it was run: as §1

[3] = target: T2, BAP1 (UniProt Q92560)
T2 sequence (whole entry): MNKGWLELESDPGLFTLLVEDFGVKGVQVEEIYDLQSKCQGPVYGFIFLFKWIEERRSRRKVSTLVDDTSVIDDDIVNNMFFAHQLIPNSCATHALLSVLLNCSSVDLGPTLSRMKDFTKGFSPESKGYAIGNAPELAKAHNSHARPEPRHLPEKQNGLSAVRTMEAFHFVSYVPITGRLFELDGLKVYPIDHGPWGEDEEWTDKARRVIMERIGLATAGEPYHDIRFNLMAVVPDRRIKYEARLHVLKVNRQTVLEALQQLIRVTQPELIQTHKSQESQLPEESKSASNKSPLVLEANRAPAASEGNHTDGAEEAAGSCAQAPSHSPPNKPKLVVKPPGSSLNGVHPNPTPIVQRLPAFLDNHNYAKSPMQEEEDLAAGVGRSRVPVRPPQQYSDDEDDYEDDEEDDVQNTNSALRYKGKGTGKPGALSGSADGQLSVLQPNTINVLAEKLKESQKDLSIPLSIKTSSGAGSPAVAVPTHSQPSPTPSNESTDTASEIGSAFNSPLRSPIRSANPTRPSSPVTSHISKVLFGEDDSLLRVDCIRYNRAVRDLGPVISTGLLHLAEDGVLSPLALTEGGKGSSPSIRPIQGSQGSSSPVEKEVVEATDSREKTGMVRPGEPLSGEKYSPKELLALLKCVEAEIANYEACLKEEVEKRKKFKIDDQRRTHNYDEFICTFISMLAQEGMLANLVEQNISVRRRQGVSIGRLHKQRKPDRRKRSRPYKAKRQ
How it was run: as §1

[4] = target: EIF3F (UniProt O00303)
Chain of EIF3F (O00303 whole entry): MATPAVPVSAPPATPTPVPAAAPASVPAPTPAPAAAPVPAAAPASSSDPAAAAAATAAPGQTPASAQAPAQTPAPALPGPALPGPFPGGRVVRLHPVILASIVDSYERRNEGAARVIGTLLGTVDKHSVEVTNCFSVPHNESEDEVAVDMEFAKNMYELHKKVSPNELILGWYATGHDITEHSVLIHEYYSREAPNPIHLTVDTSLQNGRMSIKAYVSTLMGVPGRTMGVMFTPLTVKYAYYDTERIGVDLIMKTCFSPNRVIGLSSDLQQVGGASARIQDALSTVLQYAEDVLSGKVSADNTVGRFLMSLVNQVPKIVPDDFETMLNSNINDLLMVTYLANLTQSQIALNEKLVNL
How it was run: as §1

[5] = target: EIF3H (UniProt O15372)
Chain of EIF3H (O15372 whole entry): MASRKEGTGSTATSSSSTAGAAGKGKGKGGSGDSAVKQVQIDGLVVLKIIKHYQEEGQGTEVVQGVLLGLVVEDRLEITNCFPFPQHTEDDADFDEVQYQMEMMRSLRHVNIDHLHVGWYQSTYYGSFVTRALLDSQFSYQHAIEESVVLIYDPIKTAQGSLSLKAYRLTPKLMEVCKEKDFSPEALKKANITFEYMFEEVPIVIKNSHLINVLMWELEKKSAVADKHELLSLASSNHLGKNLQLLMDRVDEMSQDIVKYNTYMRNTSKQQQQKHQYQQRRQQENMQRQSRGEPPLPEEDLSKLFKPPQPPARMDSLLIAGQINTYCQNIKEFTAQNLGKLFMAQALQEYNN
How it was run: as §1

[6] = target: T3, FAM105A (UniProt Q9NUU6)
T3 sequence (whole entry): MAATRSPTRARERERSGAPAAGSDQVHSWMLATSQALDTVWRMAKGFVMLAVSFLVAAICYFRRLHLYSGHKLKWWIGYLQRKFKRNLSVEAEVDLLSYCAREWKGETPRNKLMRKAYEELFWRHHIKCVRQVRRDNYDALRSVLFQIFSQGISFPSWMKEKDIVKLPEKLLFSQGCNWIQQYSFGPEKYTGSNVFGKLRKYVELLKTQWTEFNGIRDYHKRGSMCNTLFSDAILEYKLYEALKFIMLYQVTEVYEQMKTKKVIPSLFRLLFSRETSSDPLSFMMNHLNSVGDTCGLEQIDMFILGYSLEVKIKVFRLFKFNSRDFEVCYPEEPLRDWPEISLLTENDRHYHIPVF
How it was run: as §1

[7] = target: OTUB1 (UniProt Q96FW1)
Chain of OTUB1 (Q96FW1 whole entry): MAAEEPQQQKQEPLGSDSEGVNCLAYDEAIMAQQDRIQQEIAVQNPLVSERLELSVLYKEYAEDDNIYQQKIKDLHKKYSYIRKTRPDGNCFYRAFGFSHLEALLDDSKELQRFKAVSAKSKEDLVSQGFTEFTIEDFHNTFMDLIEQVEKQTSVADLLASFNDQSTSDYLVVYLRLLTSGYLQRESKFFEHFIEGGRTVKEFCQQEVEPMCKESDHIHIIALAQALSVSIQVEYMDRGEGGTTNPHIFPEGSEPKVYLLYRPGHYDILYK
How it was run: as §1

[8] = target: T4, OTUD4 (UniProt Q01804)
T4 sequence (whole entry): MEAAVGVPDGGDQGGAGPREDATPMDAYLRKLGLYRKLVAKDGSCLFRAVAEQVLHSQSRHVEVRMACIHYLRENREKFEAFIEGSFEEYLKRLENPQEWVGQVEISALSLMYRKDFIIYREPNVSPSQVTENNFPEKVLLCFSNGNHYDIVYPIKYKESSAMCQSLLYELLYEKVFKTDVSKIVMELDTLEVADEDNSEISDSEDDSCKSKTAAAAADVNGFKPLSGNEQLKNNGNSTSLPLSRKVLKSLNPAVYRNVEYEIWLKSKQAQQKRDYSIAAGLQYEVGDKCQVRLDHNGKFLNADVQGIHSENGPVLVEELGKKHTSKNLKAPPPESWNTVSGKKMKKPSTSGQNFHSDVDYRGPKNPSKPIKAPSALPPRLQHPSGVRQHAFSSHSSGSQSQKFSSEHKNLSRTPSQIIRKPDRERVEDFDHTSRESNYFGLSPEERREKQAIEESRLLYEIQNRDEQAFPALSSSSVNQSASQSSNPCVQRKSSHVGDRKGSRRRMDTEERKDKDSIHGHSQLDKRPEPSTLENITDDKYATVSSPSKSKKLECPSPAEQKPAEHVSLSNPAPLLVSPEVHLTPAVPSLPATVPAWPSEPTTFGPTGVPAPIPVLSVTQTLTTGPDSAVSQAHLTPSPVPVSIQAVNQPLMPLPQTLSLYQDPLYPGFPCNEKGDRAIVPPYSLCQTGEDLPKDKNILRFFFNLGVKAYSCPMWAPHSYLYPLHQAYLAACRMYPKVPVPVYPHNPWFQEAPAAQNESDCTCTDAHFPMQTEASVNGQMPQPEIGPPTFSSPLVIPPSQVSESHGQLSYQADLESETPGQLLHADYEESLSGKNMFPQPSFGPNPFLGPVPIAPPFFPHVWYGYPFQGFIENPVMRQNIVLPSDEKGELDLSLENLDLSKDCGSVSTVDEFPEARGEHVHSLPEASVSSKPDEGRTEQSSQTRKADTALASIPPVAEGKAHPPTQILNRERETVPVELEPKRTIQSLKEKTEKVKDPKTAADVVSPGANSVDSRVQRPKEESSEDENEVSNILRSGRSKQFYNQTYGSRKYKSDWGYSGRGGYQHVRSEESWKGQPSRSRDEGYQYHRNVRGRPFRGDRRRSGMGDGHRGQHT
How it was run: as §1

[9] = target: T5, OTUD5 (UniProt Q96G74)
T5 sequence (whole entry): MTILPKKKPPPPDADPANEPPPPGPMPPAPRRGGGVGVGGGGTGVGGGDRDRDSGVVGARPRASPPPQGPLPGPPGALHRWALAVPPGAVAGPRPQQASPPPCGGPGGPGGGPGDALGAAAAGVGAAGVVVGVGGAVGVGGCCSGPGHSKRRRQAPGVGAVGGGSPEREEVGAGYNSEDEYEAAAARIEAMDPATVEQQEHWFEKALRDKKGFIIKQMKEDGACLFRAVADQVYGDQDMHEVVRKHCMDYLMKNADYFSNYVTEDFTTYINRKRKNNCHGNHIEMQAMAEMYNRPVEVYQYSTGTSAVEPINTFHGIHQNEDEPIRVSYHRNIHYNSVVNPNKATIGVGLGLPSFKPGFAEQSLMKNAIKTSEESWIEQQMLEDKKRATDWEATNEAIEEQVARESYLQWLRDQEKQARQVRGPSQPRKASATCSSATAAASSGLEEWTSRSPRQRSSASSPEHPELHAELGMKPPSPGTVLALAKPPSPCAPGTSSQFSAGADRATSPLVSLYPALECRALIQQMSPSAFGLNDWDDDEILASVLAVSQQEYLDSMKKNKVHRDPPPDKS
How it was run: as §1

Structure (SMILES)	log2 ratio of Biotin-Ahx-Ub-VS probe labelling [1]	log2 ratio of Biotin-Ahx-Ub-VS probe labelling [2]	log2 ratio of Biotin-Ahx-Ub-VS probe labelling [3]	log2 ratio of Biotin-Ahx-Ub-VS probe labelling [4]	log2 ratio of Biotin-Ahx-Ub-VS probe labelling [5]	log2 ratio of Biotin-Ahx-Ub-VS probe labelling [6]	log2 ratio of Biotin-Ahx-Ub-VS probe labelling [7]	log2 ratio of Biotin-Ahx-Ub-VS probe labelling [8]	log2 ratio of Biotin-Ahx-Ub-VS probe labelling [9]
Cl.Cn1ncc2c1CCCC2NC(=O)CCl (configuration not stated)	0.35	-0.16	-0.894	-0.378	0.457	0.0219	-0.186	-1.75 (active)	-0.0276
Cc1cccc2nc(CCNC(=O)CCl)cn12.Cl	-0.496	-0.436	-0.904	-0.438	-0.726	-0.0367	-0.236	-0.21	-0.495
NC(=O)C(Cc1ccccc1)NC(=O)CCl (configuration not stated)	0.0325	-0.279	-2.01 (active)	0.127	-0.254	-0.0569	0.128	-0.451	-0.216
O=C(CCl)N1CCOC(c2cccc(F)c2)C1 (configuration not stated)	-0.261	-2.59 (active)	-1.09 (active)	-0.0524	0.265	-0.167	-0.175	-0.803	-0.491
Cc1cccc(N(CCC#N)C(=O)CCl)c1C	-0.29	0.0325	-0.645	-0.0896	0.111	-0.0506	0.00102	-1.76 (active)	-0.19
CCC1c2ccsc2CCN1C(=O)CCl (configuration not stated)	0.127	-0.424	-0.48	-0.262	0.089	0.09	0.0848	-0.658	-1.15 (active)
Cc1ncc2c(n1)CCN(C(=O)CCl)C2	-0.466	-0.614	-0.39	-0.159	0.129	0.443	-0.578	-0.0123	-0.606
O=C(CCl)NCc1cccc(F)c1	-0.54	-0.297	-2.76 (active)	-0.186	0.138	0.303	-0.181	-0.316	-0.429
